Shown are actives, neighbours in structure and some others; about 5.9% of the full set was active somewhere.
AHR act: activators of human aryl hydrocarbon receptor; P35869; AHR-responsive luciferase reporter cells, luminescence; activation, % at 5 µM; actives 2.5% (n = 320,000); AID 2796; in the data active means activation above about 47%;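 further: 0% = vehicle wells and 100% = reference agonist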
Target sequence (P35869 whole entry, looked up): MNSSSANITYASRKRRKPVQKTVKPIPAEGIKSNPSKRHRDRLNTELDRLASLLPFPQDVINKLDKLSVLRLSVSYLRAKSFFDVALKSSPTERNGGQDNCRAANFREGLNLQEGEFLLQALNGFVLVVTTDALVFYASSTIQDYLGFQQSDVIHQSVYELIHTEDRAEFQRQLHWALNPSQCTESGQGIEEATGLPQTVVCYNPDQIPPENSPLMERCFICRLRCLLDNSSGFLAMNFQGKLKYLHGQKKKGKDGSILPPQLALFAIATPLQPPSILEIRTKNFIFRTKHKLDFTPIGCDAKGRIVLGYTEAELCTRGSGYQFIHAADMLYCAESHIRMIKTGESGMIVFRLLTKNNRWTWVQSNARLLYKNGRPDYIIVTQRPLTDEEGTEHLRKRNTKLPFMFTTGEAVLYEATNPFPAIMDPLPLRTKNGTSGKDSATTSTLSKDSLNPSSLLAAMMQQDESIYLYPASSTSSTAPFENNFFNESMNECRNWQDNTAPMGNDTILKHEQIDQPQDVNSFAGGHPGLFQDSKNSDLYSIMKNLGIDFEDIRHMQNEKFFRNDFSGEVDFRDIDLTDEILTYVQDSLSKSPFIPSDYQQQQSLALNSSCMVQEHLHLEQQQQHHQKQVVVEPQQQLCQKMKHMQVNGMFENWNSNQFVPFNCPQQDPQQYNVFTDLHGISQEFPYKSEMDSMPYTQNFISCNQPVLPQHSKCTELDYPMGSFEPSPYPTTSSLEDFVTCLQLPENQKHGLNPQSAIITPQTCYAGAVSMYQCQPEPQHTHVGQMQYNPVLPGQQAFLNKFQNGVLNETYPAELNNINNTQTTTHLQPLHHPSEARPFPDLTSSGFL
HSF1 inh: HSF1 inhibition. NIH3T3-HGL HSE-luciferase, MG132-induced, luminescence 8 h; active compounds read low. activity change, negative = inhibition, % at 7.5 µM (by protocol). actives 0.77% (n = 300,000). AID 2098;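 active means more than half of replicate wells show activity change below -50%, luminescence cut by over half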;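 further: luciferase reports HSF-1 transcriptional activity via heat shock element; 0% = median of DMSO wells and -100% = zero luminescence signal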
HSP90 refold inh: blocks HSP90-mediated luciferase refolding in reticulocyte lysate; inhibition, % at 5.6 µM; AID 1789; Rabbit reticulocyte lysate, luciferase refolding luminescence, 3 h; actives 0.91% (n = 290,000);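 active means inhibition above the screen-wide mean plus 3 SD, computed separately per campaign, cut at about 16% in these data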;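 further: 0% = DMSO wells and 100% = 60 µM geldanamycin wells; inhibitors lower the luminescence because luciferase stays unfolded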
FXN GAA850 act: activators of GAA850 frataxin (FXN) promoter; HEK293 lucGAA850 FXN promoter luciferase reporter, 24 h; percent of 10 µM SAHA response; activation, % at 6 µM; actives 0.56% (n = 360,000); AID 540364;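 active means activation above the average of all compounds screened plus 3 SD, cutoff fixed separately per campaign, cut at about 7.5% in these data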;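 further: 0% = DMSO wells and 100% = 10 µM SAHA wells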
NR0B1 inh: inhibits human nuclear receptor DAX1. actives 0.99% (n = 340,000). inhibition, % at 6.75 µM. P51843. HEK293 Gal4-DAX1 luciferase reporter, luminescence;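 active means inhibition above the mean over all tested compounds plus 3 SD, cut at about 4.2% in these data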;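 further: 0% = DAX1-transfected cells with DMSO and 100% = empty-vector control cells with DMSO; inhibition shows as a rise in luminescence from relieved DAX1 repression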
HSF-1 act: increases HSF-1 driven luciferase reporter signal; NIH3T3-HGL HSF-1 luciferase reporter, MG132, 8 h; 100% = twice DMSO control signal; activation, % at 9 µM; actives 1.7% (n = 300,000); AID 504408;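 active means mean replicate activation of at least 50% with a set share of replicates each reaching 50%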;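 further: 0% = median of the neutral control wells and 100% = twice that signal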
GAA30 FXN cntr: GAA30 FXN promoter activation counter-screen; HEK293 lucGAA30 FXN promoter luciferase, 24 h; DMSO = 0%, 5 µM ipriflavone = 100%; actives 66% (n = 1,900); AID 588350; shares compounds with FXN GAA850 act; activation, % at 6 µM;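 active means mean activation above the mean of solvent-only control wells plus 3 SD, cut at about 22% in these data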;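 further: counterscreen of GAA850 promoter hits where activity marks nonselective or luminescence artifacts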
FXN GAA850 conf: confirmation of GAA850 frataxin (FXN) promoter activators | actives 86% (n = 1,900) | shares compounds with FXN GAA850 act | AID 588351 | activation, % at 6 µM | HEK293 lucGAA850 FXN promoter luciferase reporter, 24 h; 100% = activation by SAHA;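 active means mean activation above a set limit taken from the primary screen, cut at about 8% in these data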;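 further: 0% = DMSO wells and 100% = 10 µM SAHA wells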
The depositor's hits bear a star; x = not tested or not shown.

SMILES	AHR act	HSF1 inh	HSP90 refold inh	FXN GAA850 act	NR0B1 inh	HSF-1 act	GAA30 FXN cntr	FXN GAA850 conf
CCn1c(=O)c(C(=O)Nc2ccccc2)c(O)c2ccccc21	19	-6	-2	1	0	6	x	x
CCCCCN(C(=O)CCC(=O)OCC(=O)N(C)Cc1ccccc1C)c1c(N)n(CCCC)c(=O)[nH]c1=O	2	-1	x	2	-1	8	x	x
CCN(C[C@H]1N[C@@](CC)(C(=O)OC)[C@H]2C(=O)N(Cc3ccccc3)C(=O)[C@@H]12)S(=O)(=O)c1ccc(OC)cc1	-1	x	x	11*	0	x	12	9.0*
Cc1cccc(C(=O)NC(=S)NNC(=O)c2cccs2)c1	18	-21	0	0	-1	-13	x	x
CCCCn1cnc2c(SCc3ccc(Br)cc3)nc(N)nc21	x	x	x	7.8*	-2	x	29*	18*
Cc1cc(C(=O)COC(=O)c2cccnc2Cl)c(C)n1C	1	x	x	-2	-1	x	x	x
Cc1nnc(SCC(=O)N(C2CCCCC2)C2CCS(=O)(=O)C2)n1C (stereo not given)	0	x	x	0	0	x	x	x
c1cncc(-c2nc3ccccc3s2)c1	41	20	-1	7.7*	0	33	86*	28*
Clc1ccc(Cl)c2sc(N3CCCC3)nc12	26	3	-2	1	0	4	x	x
CN(C)c1ccc(O)c2c1CC1CC3[C@@H](N(C)C)C(=O)C(C(N)=O)=C(O)[C@]3(O)C(=O)C1=C2O (stereo not given in full)	-3	3	3	15*	-1	-7	29*	10*
O=[N+]([O-])c1ccc(Sc2cccc3cccnc23)c([N+](=O)[O-])c1	8	-1	2	22*	-1	33	-96	-22
Cc1ccc(C(=O)Nc2nc(-c3ccccn3)cs2)o1	17	-5	11	-3	2	3	x	x
CC1=C(C(=O)NCCN2CCN(C)CC2)C2(CCC(C)CC2)OC1=O (stereo not given)	5	-4	-4	0	-1	6	x	x
CCOC(=O)c1c(CN2CCN(CCO)CC2)n(C)c2cc(Br)c(OC)cc12	3	9	4	8.2*	0	-18	23*	18*
COc1ccc([C@@H]2[C@@H]3C(=O)N(C(C)(C)C)C(=O)[C@@H]3[C@]3(CC(C)C)C(=O)N(c4cccc(F)c4)C(=O)N23)cc1	1	-1	x	15*	2	-6	46*	16*
CCCNCC(=O)Nc1sc2c(c1C(=O)Nc1c(C)n(C)n(-c3ccccc3)c1=O)CCCC2	x	x	x	1	0	x	x	x
C=CCNc1nc(SCC=C)nc2ccsc12	10	-7	-2	7.9*	0	-20	21	9.7*
COc1cccc(N=Nc2c(N)[nH]n3c(=O)c4c(nc23)CCCC4)c1	30	6	1	-1	x	31	x	x
Cc1cc(C)c(C(CC(=O)c2cccs2)C(C#N)C#N)c(C)c1 (stereo not given)	58*	85	-3	9.0*	-1	122*	100*	61*
CCOC(=O)C1=C(C)N(CCCC(=O)O)C(=O)NC1c1cc2ccccc2c2ccccc12 (stereo not given)	1	7	x	x	x	16	x	x
Cc1nnc(NC(=O)CSc2nnc(C)n2Cc2ccccc2)s1	3	5	1	0	0	-6	x	x
CCCCn1c(N)c(N(CCOC)C(=O)CC(NC(=O)c2ccccc2)c2ccccc2)c(=O)[nH]c1=O (stereo not given)	0	2	x	0	1	-16	x	x
C/C(CC(=O)Nc1cc(Cl)ccc1Cl)=N\NC(=O)COc1cccc(C)c1	37	15	1	0	-1	10	x	x
CCn1c(SCc2ccccc2Cl)nc2nc3c(cc2c1=O)CCCC3	x	-8	2	7.8*	1	15	10	12*
C/C(=N\NC(=O)c1nn(C)c(C)c1Br)c1ccc(NC(=O)C2CCCC2)cc1	x	x	-4	6	2	x	x	x
SMILES	AHR act	HSF1 inh	HSP90 refold inh	FXN GAA850 act	NR0B1 inh	HSF-1 act	GAA30 FXN cntr	FXN GAA850 conf
CC(C)(C)C(=O)Cn1ncc(Cl)c(Cl)c1=O	x	0	3	9.0*	1	15	6	6
O=C(CSCc1ccc(F)cc1)Nc1ccc(F)cc1	3	-3	-6	2	0	10	x	x
CC(=O)c1ccc(N/C=C/C(=O)c2ccc(Br)cc2)cc1	-1	7	-2	2	1	11	x	x
O=C(Cn1[nH]c(=O)c2ccccc2c1=O)NC1CCCCCC1	11	9	7	0	0	7	x	x
CC1CC1C(=O)OCC(=O)NCc1ccccc1 (stereo not given)	0	x	x	0	1	x	x	x
c1ccc(-c2cc3nccc(-c4ccccn4)n3n2)cc1	38	0	-1	8.0*	4	3	106*	29*
COc1ccc(/C=C2\SC(N3CCCCC3)=NC2=O)cc1OC	13	12	-5	9.5*	0	34	29*	21*
CCCC(=O)N1CCN(c2ccc(NC(=O)c3ccc([N+](=O)[O-])o3)cc2Cl)CC1	x	24	0	7.9*	-3	46	20	24*
Cc1ccc2nc3ccc(N4CCN(C)CC4)nn3c(=O)c2c1	15	8	-2	8.2*	3	15	116*	34*
COC(=O)CN1C(=O)[C@H]2[C@@H](c3ccc(C)o3)N3C(=O)CN(Cc4ccccc4)C(=O)[C@@]3(C)[C@H]2C1=O	-3	-10	0	-1	1	-16	x	x
O=C(Nc1ccc(Cl)cc1)Nc1cccnc1	10	7	3	8.4*	2	13	63*	21*
